Measured values reported in PubChem BioAssay AID588683 (Broad Institute, 2011).
Results with a measured potency or affinity are listed apart. The source made the active and inactive calls. No rule for the calls is given here.

target: Kelch-like ECH-associated protein 1 (Homo sapiens) + Nuclear factor erythroid 2-related factor 2 (Homo sapiens) (UniProt Q14145+Q16236); assay: disruptors of Keap1 binding to Nrf2 peptide – biochemical, fluorescence polarization, cherry-picked samples, dose response (AID 588683); conditions: plate reader; series mostly up to 26 µM; activity change, negative = inhibition: at the top concentration;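 also: Kelch domain of Keap1 binding a fluorescein-labelled 9mer Nrf2 peptide; more negative means stronger inhibition of peptide binding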
Sequence (Q14145 whole entry, looked up, the tested form may be a part): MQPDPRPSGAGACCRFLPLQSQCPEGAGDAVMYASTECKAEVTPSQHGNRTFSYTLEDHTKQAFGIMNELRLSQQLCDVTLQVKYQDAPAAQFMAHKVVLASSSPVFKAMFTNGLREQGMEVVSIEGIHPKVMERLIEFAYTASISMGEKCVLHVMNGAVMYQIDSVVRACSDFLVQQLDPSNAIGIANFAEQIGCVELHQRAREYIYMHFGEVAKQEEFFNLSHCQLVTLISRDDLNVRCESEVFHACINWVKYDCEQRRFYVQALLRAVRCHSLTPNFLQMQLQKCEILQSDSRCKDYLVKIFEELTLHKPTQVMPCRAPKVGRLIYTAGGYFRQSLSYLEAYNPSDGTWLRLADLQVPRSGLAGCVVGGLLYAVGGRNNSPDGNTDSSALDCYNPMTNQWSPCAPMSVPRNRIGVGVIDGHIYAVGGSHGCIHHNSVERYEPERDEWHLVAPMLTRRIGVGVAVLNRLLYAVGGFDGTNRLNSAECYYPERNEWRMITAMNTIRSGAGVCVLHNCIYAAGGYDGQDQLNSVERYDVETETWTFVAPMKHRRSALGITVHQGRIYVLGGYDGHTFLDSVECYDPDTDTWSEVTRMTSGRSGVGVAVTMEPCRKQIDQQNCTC
Sequence (Q16236 whole entry, looked up, the tested form may be a part): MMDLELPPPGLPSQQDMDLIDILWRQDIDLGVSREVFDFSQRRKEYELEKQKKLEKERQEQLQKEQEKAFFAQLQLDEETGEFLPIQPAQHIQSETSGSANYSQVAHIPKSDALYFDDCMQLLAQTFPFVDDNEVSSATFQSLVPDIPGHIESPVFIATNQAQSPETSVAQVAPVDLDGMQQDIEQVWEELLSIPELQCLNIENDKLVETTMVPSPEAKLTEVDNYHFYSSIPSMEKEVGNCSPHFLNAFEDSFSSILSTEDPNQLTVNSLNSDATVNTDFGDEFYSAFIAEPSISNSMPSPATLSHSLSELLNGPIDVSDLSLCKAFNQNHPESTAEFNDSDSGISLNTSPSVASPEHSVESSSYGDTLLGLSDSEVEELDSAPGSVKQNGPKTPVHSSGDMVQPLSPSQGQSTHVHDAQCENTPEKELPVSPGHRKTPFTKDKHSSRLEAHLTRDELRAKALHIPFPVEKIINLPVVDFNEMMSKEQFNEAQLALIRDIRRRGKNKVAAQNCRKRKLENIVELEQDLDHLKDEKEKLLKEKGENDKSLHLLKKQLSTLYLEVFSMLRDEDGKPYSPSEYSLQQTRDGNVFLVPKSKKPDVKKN

Activity change, negative = inhibition, inactive:
c1ccc(Nc2nc3ccccc3n3nnnc23)cc1 -21.3%, COc1cc(/C=C/CN2CCN(CCC(C)C)C(CCO)C2)ccc1O (stereo not drawn) -10.6%, CN1CC=C2C(C#N)=C(N)C(C#N)(C#N)C(c3ccsc3)C2C1 (stereo not drawn) -0.634%, O=C(O)c1cccc(-n2cccc2/C=C2/NC(=O)N(c3ccc(Cl)cc3)C2=O)c1 2.3%, CCOCCCn1c(=NC(=O)c2cccs2)c(C#N)cc2c(=O)n3cccc(C)c3nc21 6.08%, Cc1ccc(S(=O)(=O)NCC(=O)OCC(=O)Nc2ccc3c(c2)OCCO3)cc1 -2.89%, Cc1cccc(NC(=O)CCN2CCCCC2)c1 0.772%, Oc1[nH]c2ccccc2c1N=Nc1ccccc1 -5.01%, N#Cc1c(SCC(=O)Nc2nncs2)sc2c(O)cc(=O)[nH]c12 -7.37%, OC(Cc1ccncc1)(c1ccccc1)c1ccccc1 -9.67%, COc1ccc(NC(=O)Cc2ccsc2)cc1S(=O)(=O)N1CCOCC1 -11.7%, Cc1cc(C)c2nc3sc(C(=O)N4CCOCC4)c(N)c3cc2c1 -6.56%, COc1cc(NC(=O)CSc2nc3cc(C)ccc3cc2C)c(C(=O)O)cc1OC -2.64%, COCCCn1c(=NC(=O)c2ccccc2)c(C#N)cc2c(=O)n3cccc(C)c3nc21 2.49%, CC(=O)C1C(c2ccc(F)cc2)c2c(noc2C)CC1(C)O (stereo not drawn) -4.11%, O=S(=O)([O-])CCC[n+]1c(SCCCS(=O)(=O)O)sc2ccc(Cl)cc21 -4.67%, O=C(Nc1ccccn1)C1CCN(S(=O)(=O)c2ccc3c(c2)OCCO3)CC1 -4.65%, c1ccc(-n2ncc3c(NCC4CCCO4)ncnc32)cc1 (stereo not drawn) -14.1%
